From PubChem BioAssay (NCATS) come the findings set out here.

Assay [1] can be described thus: Cytotoxicity counterscreen for inhibitors of SARS-CoV-2 cell entry (AID 1645845). Also: nearly all actives have a fitted effect of over 50% in size. A digest of the protocol:
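HEK293-ACE2 cells (Expi293F stably expressing human ACE2) seeded overnight, then compound for 1 h plus 48 h at 37C. Viability as ATP content by luminescence; normalized to wells with cells and media-only wells.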
Background: The purpose of a counterscreen is to sort out artefacts and off-target activity.

Assay [2] is described as follows: Primary qHTS to identify inhibitors of SARS-CoV-2 cell entry (AID 1645846). Also: nearly all actives have a fitted effect of over 45% in size. The note with it: activity change, negative = inhibition: at 57.1 µM (top of the series) unless noted. In short, it runs like this:
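HEK293 cells stably expressing human ACE2, pre-treated 1 h with compound, then infected with MLV particles pseudotyped with Wuhan-Hu-1 spike (C-terminal 19-aa truncation). Luciferase luminescence after 48 h at 37 °C, normalised to spike PP and bald PP.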
In general terms: Quantitative high-throughput screening tests each substance at several concentrations.

Records with an inconclusive call do not appear. Entries that show only a call come without a potency. Activity calls are given as the source filed them. Calls follow the shape of the full dose curve.

Consider `Nc1c(CC(=O)O)cccc1C(=O)c1ccc(Br)cc1`, for which the Potency result in assay [1] and in assay [2] was “inactive” each time.

Take `CC(C)(C)CC(=O)OCC(=O)[C@@]1(O)CC[C@H]2[C@@H]3CCC4=CC(=O)C=C[C@]4(C)[C@H]3[C@@H](O)C[C@@]21C`: the Potency entry in assay [1] and in assay [2] was “inactive” in each case.

With `CNC(=O)c1cnn(-c2nc(N)c3ncn([C@@H]4O[C@H](CO)[C@@H](O)[C@H]4O)c3n2)c1`, the Potency entry in assay [1] and in assay [2] was “inactive” throughout.

For `CCOCCOC(=O)/C=C/c1ccc(OC)cc1`, the Potency result in assay [1] and in assay [2] was “inactive” each time.

Consider `Cc1c(N(C)C)c(=O)n(-c2ccccc2)n1C`, for which the Potency result in assay [1] was “inactive”. Also, the activity change, negative = inhibition in assay [2] is -10.1%.

Regarding `CCC(CN)=C(c1ccccc1)c1ccccc1`, the Potency result in assay [1] was “inactive”. Moreover, in assay [2], the activity change, negative = inhibition is 2.6%.

As for `CCOc1ccc(NC(C)=O)cc1`, the Potency entry in assay [1] and in assay [2] was “inactive” in each case.

`COc1cc([C@H]2Oc3cc([C@H]4Oc5cc(O)cc(O)c5C(=O)[C@@H]4O)ccc3O[C@@H]2CO)ccc1O`: in assay [1], the Potency result is “inactive”. For the same compound, in assay [2], the activity change, negative = inhibition is -12.9%.

As for `CCN(CC)C(=O)C1CN2CCc3cc(OC)c(OC)cc3C2CC1OC(C)=O` (stereo not given), the Potency entry in assay [1] and in assay [2] was “inactive” in each case.

With `C[C@@H]1CCC[C@H](C)N1CCCC(O)(c1ccccc1)c1ccccn1` (stereo not given in full), in assay [1], the Potency result was “inactive”. The activity change, negative = inhibition in assay [2] was -1.1%.
